ROS inducer: inducers of reactive oxygen species in cancer cells; U2OS ROS induction, H2DCF-DA fluorescence; ROS induction (% of piperlongumine), % at 10 µM; hit rate 2% among 46,000; AID 624156; in the data active = ROS induction above about 79%, passing the limit was not always enough; inconclusive = no clear call, values can overlap the other calls
PD-1 reversal: activators reversing PD-1 mediated T-cell inhibition. primary human CD4 T cells, PD-L1 beads, CellTiter-Glo 96 h. activation, % (concentration not given with the values). 29,000 tested, under 10 active; call rule not given here
NOMO-1 viab: STK33 inhibitor candidate reducing NOMO-1 cell viability; NOMO-1 AML viability, CellTiter-Glo luminescence, 72 h; inhibition, % (test concentration not listed); hit rate 7.5% among 37,000; in the data active = inhibition above about 80%; inconclusive = no clear call, values can overlap the other calls
YB-1 expr inh: YB-1 expression inhibition | U2OS, qRT-PCR YB-1 vs CDIP delta delta Cp, 16 h; stronger effect = higher value; zero = DMSO, each unit about twofold | delta delta Cp (YB-1 minus CDIP) (test concentration not listed) | hit rate 0.37% among 30,000 | AID 434959;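 active = delta delta Cp rounded down to an integer at or above 3, about 3 SD of DMSO wells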;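 also: higher means less YB-1 transcript or more CDIP transcript relative to DMSO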
A number is an active result; 0 = inactive; ? = inconclusive; - = no result given; ! = not active in a repeat. Shown is part of a subset that was picked to be rich in hits.

SMILES	ROS inducer	PD-1 reversal	NOMO-1 viab	YB-1 expr inh
C[C@H]1CN([C@@H](C)CO)C(=O)Cc2cc(NS(=O)(=O)c3ccccc3)ccc2O[C@@H]1CN(C)Cc1ccccc1	0	0	0	0
CCOC(=O)C1CCN(C(=O)Nc2ccc3snnc3c2)CC1	0	0	106	-
CCCn1c(N)nc2c1c(=O)n(C)c(=O)n2C	0	-	-	-
COc1cc([C@@H]2c3cc4c(cc3[C@@H](O[C@@H]3O[C@@H]5CO[C@@H](C)O[C@H]5[C@H](O)[C@H]3O)[C@H]3COC(=O)[C@H]23)OCO4)cc(OC)c1O	0	-	117	0
C[C@@H]1CCCCO[C@@H](CN(C)C(=O)Nc2ccccc2)[C@@H](C)CN([C@H](C)CO)C(=O)c2cc(NS(=O)(=O)c3cccs3)ccc2O1	0	0	0	0
COC(=O)c1ccc(C)c(NC(=O)CN(c2cc(Cl)c(Cl)cc2Cl)S(C)(=O)=O)c1	-	-	96.1	-
Cc1noc(C)c1S(=O)(=O)Nc1ccc2c(c1)C(=O)N([C@H](C)CO)C[C@H](C)[C@H](CN(C)Cc1ccc(C(=O)Nc3ccccc3N)cc1)O2	0	0	108.3	0
C[C@@H]1CCCCO[C@H](CN(C)Cc2ccc(Cl)c(Cl)c2)[C@@H](C)CN([C@H](C)CO)C(=O)c2cc(NC(=O)Nc3ccc(F)cc3)ccc2O1	0	-	125.7	0
Cc1ccc(CN(CC(N)=O)S(=O)(=O)c2ccc(Cl)cc2)cc1	0	0	0	-
O=C(NCc1nc2ccccc2[nH]1)c1c(F)c(F)c(F)c(F)c1F	?	0	0	-
O=C(N/N=C/c1cc(O)ccc1[N+](=O)[O-])c1ccccc1O	0	-	-	0
Cc1nc2cc(-c3ccccc3)nn2c(C)c1CC(=O)NC1CCCC1	0	-	-	-
COc1ccc(CC(=O)Nc2ccc(O)cc2C(=O)O)cc1OC	-	-	0	-
C[C@H](CO)N1C[C@H](C)[C@H](CN(C)Cc2ccc(C(F)(F)F)cc2)Oc2c(NC(=O)C3CCCCC3)cccc2C1=O	0	-	0	0
COC(=O)c1ccc(C)c(NC(=O)CN(c2ccc(F)cc2)S(C)(=O)=O)c1	0	0	98.3	-
C[C@H]1CN([C@@H](C)CO)C(=O)c2cc(NC(=O)Nc3ccccc3)ccc2O[C@H]1CN(C)C(=O)Nc1ccc(C(F)(F)F)cc1	0	-	0	0
Cc1ccc(C(=O)CC(Sc2ccccc2N)c2ccsc2)cc1 (configuration not stated)	0	-	-	-
C[C@H]1CN([C@@H](C)CO)C(=O)c2cc(NC(=O)Cc3cn(C)c4ccccc34)ccc2O[C@H]1CN(C)Cc1ccc(-c2ccccc2)cc1	0	0	0	0
COC(=O)c1nn(-c2ccccc2)c2oc(=O)cc(C)c12	0	-	-	-
O=S(=O)(Nc1nc2ccccc2nc1NCCc1ccccc1)c1ccc(Cl)cc1	0	0	0	0
C[C@H]1CN([C@@H](C)CO)C(=O)Cc2cc(NC(=O)Nc3ccc(C(F)(F)F)cc3)ccc2O[C@@H]1CN(C)Cc1ccc(C(=O)O)cc1	0	-	0	0
CN1/C(=C2/SC(=S)N(c3ccccc3)C2=O)Sc2ccccc21	0	0	0	0
O=C(CSc1ccc(-c2cccs2)nn1)N1CCc2ccccc21	0	-	-	-
COc1ccc(C(=O)COC(=O)CN2C(=O)C3CC=CCC3C2=O)cc1 (configuration not stated)	0	0	0	0
COc1ccc(-c2cc3cc(OC)c(OC)cc3c(Cc3ccccc3)n2)cc1	154.7	0	0	0
SMILES	ROS inducer	PD-1 reversal	NOMO-1 viab	YB-1 expr inh
C[C@@H]1CCOC(=O)C=CC=CC(=O)O[C@@H]2C[C@H]3O[C@@H]4C=C(C(=O)O)CC[C@]4(COC(=O)[C@H]1O)[C@]2(C)[C@]31CO1	0	0	121	0
Cc1ccc(S(=O)(=O)Nc2ccc3c(c2)C(=O)N([C@H](C)CO)C[C@H](C)[C@@H](CN(C)S(=O)(=O)c2c(C)noc2C)OCCCC[C@@H](C)O3)cc1	0	-	0	0
C[C@H](CO)N1C[C@H](C)[C@H](CN(C)Cc2ccc(Cl)c(Cl)c2)Oc2ccc(NS(=O)(=O)c3ccc(F)cc3)cc2CC1=O	0	0	107.3	0
CC(C)(C)NC(=O)Oc1ccc(Cl)cc1	0	0	0	0
COc1cc([C@@H]2c3cc4c(cc3[C@H](O)[C@H]3COC(=O)[C@H]23)OCO4)cc(OC)c1OC	0	-	113	0
CCCCC(C(=O)N1CCCCC1)N1C(=O)c2ccccc2C1=O (configuration not stated)	0	-	-	-
C[C@@H]1CN([C@@H](C)CO)C(=O)c2cc(NC(=O)Cc3ccccc3)ccc2O[C@H]1CN(C)Cc1ccc(C(=O)Nc2ccccc2N)cc1	0	0	?	0
O=C(NCCN1CCOCC1)C1CCC(Cn2c(=S)[nH]c3ccccc3c2=O)CC1 (configuration not stated)	0	-	-	-
C[C@@H]1CCCCO[C@H](CN(C)C(=O)NC2CCCCC2)[C@@H](C)CN([C@H](C)CO)C(=O)c2cc(NS(=O)(=O)c3cccs3)ccc2O1	84	-	0	0
O=C(CSc1nc2sccc2c(=O)[nH]1)Nc1ccccc1	-	-	0	-
CC(C)c1ccc(NCC(O)CSc2ccccc2)cc1 (configuration not stated)	0	0	110	0
COc1ccc(NC(=O)Nc2cccc3c2O[C@H](CN(C)Cc2ccc(Cl)c(Cl)c2)[C@@H](C)CN([C@@H](C)CO)C3=O)cc1	0	-	91	0
CN(C)/C=C/C(=O)c1sc(SCc2ccc(Cl)cc2)c2c1CC(C)(C)CC2=O	0	0	113.5	0
COc1ccc(CN(C)C[C@@H]2Oc3ccc(NC(=O)Nc4ccc(OC)cc4)cc3CC(=O)N([C@H](C)CO)C[C@@H]2C)cc1	0	-	0	0
C[C@H](CO)N1C[C@H](C)[C@H](CN(C)C(=O)NC2CCCCC2)Oc2c(NC(=O)Nc3cccc4ccccc34)cccc2C1=O	0	0	97	0
C=C1[C@H](OC(=O)C(C)CC)[C@@H](OC(=O)C(C)C)[C@@H](O)C(C)(C)/C=C\[C@H](C)C(=O)[C@@]2(O)C[C@H](C)[C@H](O)[C@@H]2[C@H]1OC(=O)C(C)CC (some centres not stated)	0	56	0	0
CCC(=O)Nc1ccc(S(=O)(=O)Nc2nccc(/C=C/c3ccccc3Cl)n2)cc1	0	0	0	-
C[C@H]1CN([C@@H](C)CO)C(=O)c2cc(NC(=O)Nc3ccc4c(c3)OCO4)ccc2O[C@H]1CN(C)Cc1ccc(Cl)c(Cl)c1	0	0	0	0
C[C@@H]1CN([C@@H](C)CO)C(=O)c2cccc(NC(=O)C3CCCCC3)c2O[C@H]1CN(C)Cc1ccc(C(F)(F)F)cc1	0	0	105.3	0
COC(=O)c1c(-c2ccccc2)csc1NC(=O)c1cc(-c2cccnc2)nc2ccccc12	-	-	104.2	-
CC(C)NC(=O)N(C)C[C@@H]1Oc2ncc(-c3cccc(C(F)(F)F)c3)cc2C(=O)N([C@H](C)CO)C[C@@H]1C	0	-	-	0
COc1ccccc1C1N(c2ccc(Cl)cc2)C(=O)N2CCCN12 (configuration not stated)	0	-	-	-
CC(=O)c1cccc(NC(=O)C(C)NS(=O)(=O)c2ccc(Cl)cc2)c1 (configuration not stated)	0	0	0	-
C[C@H]1CN([C@@H](C)CO)C(=O)c2cc(NC(=O)Cc3cn(C)c4ccccc34)ccc2O[C@@H]1CN(C)Cc1ccc(-c2ccccc2)cc1	152.8	0	0	0
C[C@@H]1CN([C@@H](C)CO)C(=O)c2cc(NC(=O)Nc3ccc4c(c3)OCO4)ccc2O[C@@H]1CN(C)Cc1ccc(Cl)c(Cl)c1	0	0	95	0
